# Target: Solute carrier family 2, facilitated glucose transporter member 1 (Homo sapiens) (UniProt P11166)
# Assay: ST_JUDE_LEISH: Cytotoxicity at 2uM final concentration against transgenic Leishmania Mexicana promastigotes LmGLUT1 that are glucose transport deficient and complemented with the human glucose transporter GLUT1. Activity is measured by DNA content using SYBR green in vitro
# Type: functional
# Sequence of Solute carrier family 2, facilitated glucose transporter member 1 (Homo sapiens) (P11166 whole entry): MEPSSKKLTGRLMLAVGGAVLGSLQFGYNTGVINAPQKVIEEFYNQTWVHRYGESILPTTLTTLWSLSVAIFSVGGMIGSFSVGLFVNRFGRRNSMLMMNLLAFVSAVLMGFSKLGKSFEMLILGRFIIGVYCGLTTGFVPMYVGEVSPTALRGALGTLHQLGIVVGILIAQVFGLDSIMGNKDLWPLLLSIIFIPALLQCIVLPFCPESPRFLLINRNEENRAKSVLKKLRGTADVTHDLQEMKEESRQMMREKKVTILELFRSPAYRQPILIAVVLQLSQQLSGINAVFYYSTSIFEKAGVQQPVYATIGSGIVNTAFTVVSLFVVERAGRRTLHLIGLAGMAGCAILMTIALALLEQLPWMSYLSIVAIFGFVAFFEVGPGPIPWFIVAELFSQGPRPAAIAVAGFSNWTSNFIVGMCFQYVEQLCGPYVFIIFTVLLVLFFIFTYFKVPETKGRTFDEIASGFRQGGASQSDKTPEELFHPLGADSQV
row,Structure (SMILES),inhibition [%]
1,CCN(C(=O)CSc1cc(C)c2cc(C)cc(C)c2n1)C1CCS(=O)(=O)C1 (stereo not given),0.63
2,CC(C)c1ccc(NC(=O)c2ccc(NCCCN(C)Cc3ccccc3)c([N+](=O)[O-])c2)cc1,0.47
3,COc1cc(CCNC(=N)/C=C/c2ccc(Cl)cc2)ccc1Cl,2.51
4,O=C1CCCN1CCCNCc1ccc(-c2ccc(-c3nc4cc(F)ccc4[nH]3)s2)cc1,2.19
5,CN1C(=C2SC(=Nc3ccc4ncccc4c3)N(Cc3ccccc3)C2=O)Sc2ccc(Cl)cc21,1.22
6,CCCCCN1CCCC1CNS(=O)(=O)c1ccc(C(=O)Nc2cccc(C(F)(F)F)c2)cc1 (stereo not given),0.76
7,Cc1cccc2nc(-c3cccc(-c4ccc(NC(=O)Cc5c[nH]cn5)cc4)c3)[nH]c12,-1.66
8,CC(=NNC(S)=NC(C)(C)C)c1ccccn1,65.9
9,CN(CCc1ccccc1)c1ncc(-c2cccc(CNCCC3CCCN3C)c2)cn1 (stereo not given),111
10,Oc1ccc(CCNc2nc(NCc3ccccc3-c3ccc(C(F)(F)F)cc3)nc(N3CCNCC3)n2)cc1,1.66
11,Cc1ccc(Cn2ncc(N3CCNCC3)c(Cl)c2=O)cc1NC(=O)Nc1ccc(-c2ccccc2)cc1,-0.01
12,COCCNC(=O)C(CNC(=O)c1ccc2c(c1)OCO2)NC(=O)c1ccc(-c2ccccc2)cc1 (stereo not given),3.8
13,CCc1ccc(CN2CCC(NC(=O)c3ccc(-c4ccc(N(C)C)cc4)s3)CC2)cc1,2.04
14,CC(=O)Nc1ccc(CN2CCC(CNC(=O)c3cc(-c4cccc(C(F)(F)F)c4)cs3)C2)cc1 (stereo not given),-0.71
15,FC(F)(F)c1ccc2nccc(NCc3ccccc3)c2c1,6.8
16,Cc1cc(=NN=Cc2ccc(F)cc2)c2ccc(F)cc2[nH]1,0.14
17,CN1CCCC(CN2CCN(Cc3cccc(-c4ccc(-c5nc6cc(C(F)(F)F)ccc6[nH]5)cc4)c3)CC2)C1 (stereo not given),1.06
18,CC(C)CCOc1ccc(NC(=O)c2cccs2)cc1,4.93
19,O=C(Nc1ccc(CCN2CCC(c3nc(COCC(F)(F)F)c(-c4ccccc4)o3)CC2)cc1)c1ccc(F)cc1,2.62
20,N#Cc1cccc(-c2ccc(C(=O)Nc3ccc4c(c3)CCN(C3CCC3)CC4)cn2)c1,7.62

row,Structure (SMILES),inhibition [%]
1,Cc1ccnc(NC(c2cccc(Cl)c2Cl)c2ccc3cccnc3c2O)c1 (stereo not given),2.69
2,O=C(/C=C/c1ccc(Cl)c(Cl)c1)NC1CCN(Cc2ccc(O)cc2)C1 (stereo not given),1.46
3,COc1cccc(C(O)CNc2ccnc(Nc3ccc(Cl)cc3)n2)c1 (stereo not given),6
4,N#Cc1ccc(N(CCOC(=O)c2ccccc2)Cc2ccccc2C(F)(F)F)cc1C(F)(F)F,1.67
5,CCCCCCCN(Cc1ccc(OC(C)(C)C(=O)OCC)cc1)C(=O)Cc1ccc(F)cc1F,2.17
6,O=S(=O)(NCCN1CCCC1)c1ccc(-c2ccc(CNC3Cc4ccccc4C3)cc2)cc1F,6.55
7,O=C(Nc1cccc(-c2csc(-c3nc4ccccc4[nH]3)c2)c1)c1cccnc1,1.57
8,O=C(/C=C/c1ccc([N+](=O)[O-])cc1)N1CCC(NS(=O)(=O)c2ccc(F)cc2)CC1,6
9,Nc1nc(N)c2c(Cl)c(N3CCOCC3)ccc2n1,36.1
10,CN1CCC(c2c[nH]c3ccc(NC(=O)Nc4ccc(-c5ccncc5)cc4Cl)cc23)CC1,1.45
11,CCCC(=O)NC(c1ccc(C)cc1)c1ccc2cccnc2c1O (stereo not given),3.47
12,NCc1ccc(CNCc2cccc(-c3cccc(-c4nc5cc(F)ccc5[nH]4)c3)c2)cc1,9.71
13,CC(C)C[C@@H](/C=N/N1CCOC1=O)NC(=O)[C@H](CC(C)C)NC(=O)c1ccc(F)cc1,7.39
14,Cc1cccc2nc(-c3ccc(-c4cccc(CN5CCN(c6ccncc6)CC5)c4)s3)[nH]c12,4.03
15,O=C(/C=C/c1ccc(Cl)c(Cl)c1)N1CCC(CNCc2cccc3cc[nH]c23)CC1,1.64
16,CCCC1(NC[C@@H](O)[C@H](Cc2ccccc2)NC(=O)c2cc(NCC)cc(N3CCCCS3(=O)=O)c2)CCC1,4.81
17,c1ccc2[nH]c(-c3ccc(-c4ccc(CNCC5CCCO5)cc4)s3)nc2c1 (stereo not given),5.5
18,Cc1c(CC(=O)NCCC2CCN(CCCCCNC(=O)/C=C/c3ccc(Cl)c(Cl)c3)CC2)sc2ccc(Cl)cc12,4.42
19,CCOC(=O)C(C)(C)Oc1ccc(C(=C2CC(C)(C)CC(C)(C)C2)c2ccc(O)cc2)cc1,4.11
20,CC(C)N(Cc1ccccc1)C(=O)CN1C(=O)COc2ccc(S(=O)(=O)N3CCCCCC3)cc21,4.92

# Target: Hexose transporter 1 (Plasmodium falciparum) (UniProt O97467)
# Assay: ST_JUDE_LEISH: Cytotoxicity at 2uM final concentration against transgenic Leishmania Mexicana promastigotes LmPfHT that are glucose transport deficient and complemented with the Plasmodium falciparum hexose transporter. Activity is measured by DNA content using SYBR green in vitro
# Type: functional
row,Structure (SMILES),inhibition [%]
1,CCN(C(=O)CSc1cc(C)c2cc(C)cc(C)c2n1)C1CCS(=O)(=O)C1 (stereo not given),0.78
2,CC(C)c1ccc(NC(=O)c2ccc(NCCCN(C)Cc3ccccc3)c([N+](=O)[O-])c2)cc1,-1.98
3,COc1cc(CCNC(=N)/C=C/c2ccc(Cl)cc2)ccc1Cl,2.01
4,O=C1CCCN1CCCNCc1ccc(-c2ccc(-c3nc4cc(F)ccc4[nH]3)s2)cc1,1.67
5,CN1C(=C2SC(=Nc3ccc4ncccc4c3)N(Cc3ccccc3)C2=O)Sc2ccc(Cl)cc21,2.08
6,CCCCCN1CCCC1CNS(=O)(=O)c1ccc(C(=O)Nc2cccc(C(F)(F)F)c2)cc1 (stereo not given),0.61
7,Cc1cccc2nc(-c3cccc(-c4ccc(NC(=O)Cc5c[nH]cn5)cc4)c3)[nH]c12,-0.73
8,CC(=NNC(S)=NC(C)(C)C)c1ccccn1,69.5
9,CN(CCc1ccccc1)c1ncc(-c2cccc(CNCCC3CCCN3C)c2)cn1 (stereo not given),67
10,Oc1ccc(CCNc2nc(NCc3ccccc3-c3ccc(C(F)(F)F)cc3)nc(N3CCNCC3)n2)cc1,-2.19
11,Cc1ccc(Cn2ncc(N3CCNCC3)c(Cl)c2=O)cc1NC(=O)Nc1ccc(-c2ccccc2)cc1,2.78
12,COCCNC(=O)C(CNC(=O)c1ccc2c(c1)OCO2)NC(=O)c1ccc(-c2ccccc2)cc1 (stereo not given),0.37
13,CCc1ccc(CN2CCC(NC(=O)c3ccc(-c4ccc(N(C)C)cc4)s3)CC2)cc1,1.82
14,CC(=O)Nc1ccc(CN2CCC(CNC(=O)c3cc(-c4cccc(C(F)(F)F)c4)cs3)C2)cc1 (stereo not given),0.04
15,FC(F)(F)c1ccc2nccc(NCc3ccccc3)c2c1,5.96
16,Cc1cc(=NN=Cc2ccc(F)cc2)c2ccc(F)cc2[nH]1,0.15
17,CN1CCCC(CN2CCN(Cc3cccc(-c4ccc(-c5nc6cc(C(F)(F)F)ccc6[nH]5)cc4)c3)CC2)C1 (stereo not given),0.64
18,CC(C)CCOc1ccc(NC(=O)c2cccs2)cc1,5.81
19,O=C(Nc1ccc(CCN2CCC(c3nc(COCC(F)(F)F)c(-c4ccccc4)o3)CC2)cc1)c1ccc(F)cc1,2.23
20,N#Cc1cccc(-c2ccc(C(=O)Nc3ccc4c(c3)CCN(C3CCC3)CC4)cn2)c1,4.8

row,Structure (SMILES),inhibition [%]
1,Cc1ccnc(NC(c2cccc(Cl)c2Cl)c2ccc3cccnc3c2O)c1 (stereo not given),5.15
2,O=C(/C=C/c1ccc(Cl)c(Cl)c1)NC1CCN(Cc2ccc(O)cc2)C1 (stereo not given),-0.06
3,COc1cccc(C(O)CNc2ccnc(Nc3ccc(Cl)cc3)n2)c1 (stereo not given),5.73
4,N#Cc1ccc(N(CCOC(=O)c2ccccc2)Cc2ccccc2C(F)(F)F)cc1C(F)(F)F,1.18
5,CCCCCCCN(Cc1ccc(OC(C)(C)C(=O)OCC)cc1)C(=O)Cc1ccc(F)cc1F,1.8
6,O=S(=O)(NCCN1CCCC1)c1ccc(-c2ccc(CNC3Cc4ccccc4C3)cc2)cc1F,13.9
7,O=C(Nc1cccc(-c2csc(-c3nc4ccccc4[nH]3)c2)c1)c1cccnc1,4.05
8,O=C(/C=C/c1ccc([N+](=O)[O-])cc1)N1CCC(NS(=O)(=O)c2ccc(F)cc2)CC1,3.96
9,Nc1nc(N)c2c(Cl)c(N3CCOCC3)ccc2n1,39.5
10,CN1CCC(c2c[nH]c3ccc(NC(=O)Nc4ccc(-c5ccncc5)cc4Cl)cc23)CC1,1.38
11,CCCC(=O)NC(c1ccc(C)cc1)c1ccc2cccnc2c1O (stereo not given),4.55
12,NCc1ccc(CNCc2cccc(-c3cccc(-c4nc5cc(F)ccc5[nH]4)c3)c2)cc1,9.36
13,CC(C)C[C@@H](/C=N/N1CCOC1=O)NC(=O)[C@H](CC(C)C)NC(=O)c1ccc(F)cc1,11.5
14,Cc1cccc2nc(-c3ccc(-c4cccc(CN5CCN(c6ccncc6)CC5)c4)s3)[nH]c12,2.05
15,O=C(/C=C/c1ccc(Cl)c(Cl)c1)N1CCC(CNCc2cccc3cc[nH]c23)CC1,0.75
16,CCCC1(NC[C@@H](O)[C@H](Cc2ccccc2)NC(=O)c2cc(NCC)cc(N3CCCCS3(=O)=O)c2)CCC1,2.33
17,c1ccc2[nH]c(-c3ccc(-c4ccc(CNCC5CCCO5)cc4)s3)nc2c1 (stereo not given),4.61
18,Cc1c(CC(=O)NCCC2CCN(CCCCCNC(=O)/C=C/c3ccc(Cl)c(Cl)c3)CC2)sc2ccc(Cl)cc12,5.42
19,CCOC(=O)C(C)(C)Oc1ccc(C(=C2CC(C)(C)CC(C)(C)C2)c2ccc(O)cc2)cc1,2.31
20,CC(C)N(Cc1ccccc1)C(=O)CN1C(=O)COc2ccc(S(=O)(=O)N3CCCCCC3)cc21,1.02
